The full data set covers some 7,900 targets. This sample favours those with a hit. About 0.6% of all pairs of compound and target were hits. Unmarked numbers belong to inactive results.
compound: Nc1ccccc1NC(=O)c1ccc(CNC(=O)OCc2cccnc2)cc1 [entinostat]; experiment: log2 fold change, soluble protein after heating vs DMSO (PISA); higher = thermal stabilisation; K562 cells, 10 uM, 30 min; active = over 0.2 and 3.5 SD of the protein, either way, in both replicates (recomputed)
How it was run: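 K562 cells at 2×10^6 cells/mL were given 10 μM compound for 30 min. Aliquots then went through 3 min of heating across 48°C-58°C, were pooled, and were extracted in PBS with 0.5% NP-40 at 4°C, and the supernatant after 21,000xg for 90 min was quantified by TMTpro 16plex LC-MS/MS with channel sums equalised. Thermal stability relative to control samples, from duplicates, is given as log2 fold change.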

Sequence of UniProt Q9Y4P1 (Q9Y4P1 whole entry, looked up): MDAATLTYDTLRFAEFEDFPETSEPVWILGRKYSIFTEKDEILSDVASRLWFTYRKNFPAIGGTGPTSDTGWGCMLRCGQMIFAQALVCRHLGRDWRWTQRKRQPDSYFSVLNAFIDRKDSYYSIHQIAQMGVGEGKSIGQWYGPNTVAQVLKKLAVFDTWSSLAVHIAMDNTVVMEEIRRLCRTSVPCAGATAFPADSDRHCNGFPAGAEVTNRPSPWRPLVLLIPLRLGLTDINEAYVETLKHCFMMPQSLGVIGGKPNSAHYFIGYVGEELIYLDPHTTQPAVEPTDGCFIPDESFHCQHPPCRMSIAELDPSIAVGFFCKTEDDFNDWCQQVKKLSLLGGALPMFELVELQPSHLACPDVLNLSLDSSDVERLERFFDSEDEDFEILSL
Sequence of UniProt Q9NP58 (Q9NP58 whole entry, looked up): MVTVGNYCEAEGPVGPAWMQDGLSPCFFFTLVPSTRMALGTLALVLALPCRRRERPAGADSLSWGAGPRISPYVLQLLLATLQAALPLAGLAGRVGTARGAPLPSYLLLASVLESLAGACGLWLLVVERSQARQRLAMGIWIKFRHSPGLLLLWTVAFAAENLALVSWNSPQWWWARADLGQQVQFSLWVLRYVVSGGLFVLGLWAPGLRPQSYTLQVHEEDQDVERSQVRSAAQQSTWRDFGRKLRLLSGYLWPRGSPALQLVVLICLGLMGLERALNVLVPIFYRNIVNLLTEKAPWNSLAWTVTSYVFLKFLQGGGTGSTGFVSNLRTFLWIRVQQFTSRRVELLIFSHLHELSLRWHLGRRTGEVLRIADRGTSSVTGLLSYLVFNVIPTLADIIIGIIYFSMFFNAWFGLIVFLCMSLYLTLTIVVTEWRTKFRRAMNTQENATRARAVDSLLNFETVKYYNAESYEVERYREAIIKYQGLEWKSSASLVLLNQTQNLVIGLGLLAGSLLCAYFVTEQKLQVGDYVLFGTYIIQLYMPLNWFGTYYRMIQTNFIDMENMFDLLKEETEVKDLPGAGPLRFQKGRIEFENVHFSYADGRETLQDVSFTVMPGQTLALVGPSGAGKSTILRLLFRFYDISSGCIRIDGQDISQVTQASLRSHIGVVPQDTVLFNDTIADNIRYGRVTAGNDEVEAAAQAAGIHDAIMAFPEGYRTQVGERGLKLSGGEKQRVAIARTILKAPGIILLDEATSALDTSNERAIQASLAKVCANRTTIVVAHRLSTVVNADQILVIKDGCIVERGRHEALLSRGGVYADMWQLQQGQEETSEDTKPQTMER
Sequence of UniProt Q9UBL3 (Q9UBL3 whole entry, looked up): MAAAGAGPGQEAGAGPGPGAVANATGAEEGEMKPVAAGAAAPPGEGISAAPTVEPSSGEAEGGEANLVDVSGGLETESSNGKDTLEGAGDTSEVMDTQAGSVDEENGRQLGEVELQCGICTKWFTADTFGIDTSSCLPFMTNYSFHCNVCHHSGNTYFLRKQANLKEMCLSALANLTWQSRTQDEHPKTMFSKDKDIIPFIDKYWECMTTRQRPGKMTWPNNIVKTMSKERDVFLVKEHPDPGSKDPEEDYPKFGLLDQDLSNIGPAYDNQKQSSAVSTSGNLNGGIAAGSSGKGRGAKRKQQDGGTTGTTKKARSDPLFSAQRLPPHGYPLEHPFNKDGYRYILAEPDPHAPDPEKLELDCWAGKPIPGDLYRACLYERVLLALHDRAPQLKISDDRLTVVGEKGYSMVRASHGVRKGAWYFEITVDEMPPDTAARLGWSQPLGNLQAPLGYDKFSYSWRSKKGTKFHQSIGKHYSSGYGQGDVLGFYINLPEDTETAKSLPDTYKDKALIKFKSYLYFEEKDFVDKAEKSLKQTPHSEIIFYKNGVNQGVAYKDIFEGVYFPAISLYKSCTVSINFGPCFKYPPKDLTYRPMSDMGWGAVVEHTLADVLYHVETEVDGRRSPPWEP
Sequence of UniProt Q02252 (Q02252 whole entry, looked up): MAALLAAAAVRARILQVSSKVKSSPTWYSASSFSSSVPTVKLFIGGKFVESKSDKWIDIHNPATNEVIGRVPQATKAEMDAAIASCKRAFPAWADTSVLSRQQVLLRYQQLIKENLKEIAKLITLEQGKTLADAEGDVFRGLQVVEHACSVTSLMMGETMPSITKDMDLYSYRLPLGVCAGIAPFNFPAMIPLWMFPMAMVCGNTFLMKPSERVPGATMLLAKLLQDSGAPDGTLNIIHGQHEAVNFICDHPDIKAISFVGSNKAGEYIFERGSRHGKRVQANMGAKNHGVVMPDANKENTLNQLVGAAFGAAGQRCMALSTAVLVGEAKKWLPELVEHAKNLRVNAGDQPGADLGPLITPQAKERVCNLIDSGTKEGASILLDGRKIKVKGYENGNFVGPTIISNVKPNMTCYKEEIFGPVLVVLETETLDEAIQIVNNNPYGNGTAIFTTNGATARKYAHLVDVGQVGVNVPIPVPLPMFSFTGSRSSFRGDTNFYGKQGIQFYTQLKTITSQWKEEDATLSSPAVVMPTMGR
Sequence of UniProt Q5T9A4 (Q5T9A4 whole entry, looked up): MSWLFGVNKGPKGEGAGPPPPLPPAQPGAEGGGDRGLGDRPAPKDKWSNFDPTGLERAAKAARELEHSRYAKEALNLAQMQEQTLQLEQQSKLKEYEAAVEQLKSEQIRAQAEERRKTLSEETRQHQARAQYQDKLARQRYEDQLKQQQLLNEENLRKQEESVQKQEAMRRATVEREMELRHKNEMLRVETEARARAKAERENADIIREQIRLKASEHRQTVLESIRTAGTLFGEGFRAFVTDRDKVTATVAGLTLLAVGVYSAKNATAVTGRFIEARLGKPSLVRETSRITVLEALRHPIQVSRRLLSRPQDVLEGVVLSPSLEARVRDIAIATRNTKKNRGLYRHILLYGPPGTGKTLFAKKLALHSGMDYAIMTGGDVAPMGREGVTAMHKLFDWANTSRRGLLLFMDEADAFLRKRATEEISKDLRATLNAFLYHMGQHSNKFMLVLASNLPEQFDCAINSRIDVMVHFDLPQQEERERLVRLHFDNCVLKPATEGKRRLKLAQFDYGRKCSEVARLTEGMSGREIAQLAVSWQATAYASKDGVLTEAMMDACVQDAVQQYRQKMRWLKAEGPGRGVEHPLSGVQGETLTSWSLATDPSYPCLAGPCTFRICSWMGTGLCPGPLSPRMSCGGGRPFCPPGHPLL
Sequence of UniProt Q2TAA5 (Q2TAA5 whole entry, looked up): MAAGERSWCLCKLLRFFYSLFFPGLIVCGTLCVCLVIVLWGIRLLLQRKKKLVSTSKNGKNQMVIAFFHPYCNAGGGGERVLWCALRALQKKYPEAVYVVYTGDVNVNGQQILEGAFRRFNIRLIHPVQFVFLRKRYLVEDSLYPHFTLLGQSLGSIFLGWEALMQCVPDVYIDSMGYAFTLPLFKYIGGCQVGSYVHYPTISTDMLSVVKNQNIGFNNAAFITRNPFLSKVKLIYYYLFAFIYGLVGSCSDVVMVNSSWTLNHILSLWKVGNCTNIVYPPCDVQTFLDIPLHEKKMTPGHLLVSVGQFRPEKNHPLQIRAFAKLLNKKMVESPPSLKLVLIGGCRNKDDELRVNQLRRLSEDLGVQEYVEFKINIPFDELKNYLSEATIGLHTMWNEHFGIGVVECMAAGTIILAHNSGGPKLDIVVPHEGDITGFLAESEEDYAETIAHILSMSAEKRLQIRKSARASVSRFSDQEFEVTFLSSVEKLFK
Sequence of UniProt Q8NHH9 (Q8NHH9 whole entry, looked up): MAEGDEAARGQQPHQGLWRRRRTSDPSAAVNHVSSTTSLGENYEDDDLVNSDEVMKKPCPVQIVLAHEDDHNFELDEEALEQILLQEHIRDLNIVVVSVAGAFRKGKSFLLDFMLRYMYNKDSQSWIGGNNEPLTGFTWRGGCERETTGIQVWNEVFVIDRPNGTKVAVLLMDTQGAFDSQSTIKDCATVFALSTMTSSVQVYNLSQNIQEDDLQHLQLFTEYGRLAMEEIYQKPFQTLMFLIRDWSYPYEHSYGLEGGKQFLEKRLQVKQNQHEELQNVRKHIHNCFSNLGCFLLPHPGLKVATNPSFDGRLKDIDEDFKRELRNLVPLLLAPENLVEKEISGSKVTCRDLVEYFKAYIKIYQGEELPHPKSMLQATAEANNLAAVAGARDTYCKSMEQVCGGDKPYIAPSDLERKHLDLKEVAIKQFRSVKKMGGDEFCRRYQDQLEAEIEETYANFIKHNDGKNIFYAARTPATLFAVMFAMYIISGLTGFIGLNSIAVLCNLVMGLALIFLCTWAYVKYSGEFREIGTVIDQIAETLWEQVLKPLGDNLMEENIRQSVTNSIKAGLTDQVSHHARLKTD
Sequence of UniProt Q9Y6E2 (Q9Y6E2 whole entry, looked up): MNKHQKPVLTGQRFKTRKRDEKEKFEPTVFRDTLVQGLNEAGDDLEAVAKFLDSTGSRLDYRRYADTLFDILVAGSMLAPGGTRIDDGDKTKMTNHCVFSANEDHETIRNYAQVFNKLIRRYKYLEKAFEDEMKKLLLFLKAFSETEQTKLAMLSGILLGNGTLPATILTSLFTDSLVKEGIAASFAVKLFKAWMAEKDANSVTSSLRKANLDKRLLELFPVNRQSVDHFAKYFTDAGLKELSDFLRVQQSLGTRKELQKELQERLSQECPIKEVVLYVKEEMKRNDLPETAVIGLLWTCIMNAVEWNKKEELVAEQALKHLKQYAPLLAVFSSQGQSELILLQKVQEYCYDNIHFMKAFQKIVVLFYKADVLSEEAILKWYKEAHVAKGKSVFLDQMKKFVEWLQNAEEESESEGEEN
Sequence of UniProt Q9NUQ2 (Q9NUQ2 whole entry, looked up): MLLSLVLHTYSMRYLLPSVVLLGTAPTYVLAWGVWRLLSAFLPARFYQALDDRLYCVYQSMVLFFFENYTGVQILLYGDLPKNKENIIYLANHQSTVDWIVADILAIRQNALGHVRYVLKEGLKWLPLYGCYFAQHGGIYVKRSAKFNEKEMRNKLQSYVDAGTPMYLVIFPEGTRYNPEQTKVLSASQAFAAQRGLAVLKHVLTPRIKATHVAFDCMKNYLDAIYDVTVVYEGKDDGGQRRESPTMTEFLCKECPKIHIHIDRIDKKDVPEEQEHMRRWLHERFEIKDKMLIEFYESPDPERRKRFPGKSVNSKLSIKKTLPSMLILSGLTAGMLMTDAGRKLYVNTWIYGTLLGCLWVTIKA

With BZW2 (UniProt Q9Y6E2) as the target, how does the log2 fold change read?
Its log2 fold change is 0.047.

How did the log2 fold change turn out when ALDH6A1 (UniProt Q02252) was run?
The log2 fold change was -0.052.

How did the log2 fold change turn out when ATAD3B (UniProt Q5T9A4) was run?
Its log2 fold change is 0.013.

ASNS (UniProt P08243) was tested. Which log2 fold change did it give?
Its log2 fold change is -0.007.

How did the log2 fold change turn out when ALG11 (UniProt Q2TAA5) was run?
Its log2 fold change is 0.01.

With AGPAT5 (UniProt Q9NUQ2) as the target, how does the log2 fold change read?
The log2 fold change was -0.027.

ALDH9A1 isoform 3 (UniProt P49189) was tested. Which log2 fold change did it give?
The log2 fold change was 0.003.

For ARL2BP (UniProt Q9Y2Y0), which log2 fold change is on record?
The log2 fold change was -0.057.

ASH2L (UniProt Q9UBL3) was tested. Which log2 fold change did it give?
The log2 fold change was 0.025.

Which log2 fold change does the source give for ACO2 (UniProt Q99798) here?
Its log2 fold change is 0.039.

How did the log2 fold change turn out when APOB (UniProt P04114) was run?
The log2 fold change was 0.042.

For AMFR (UniProt Q9UKV5), which log2 fold change is on record?
Its log2 fold change is 0.051.

AKT2 (UniProt P31751) was tested. Which log2 fold change did it give?
Its log2 fold change is 0.085.

For BCAP29 isoform 2 (UniProt Q9UHQ4), which log2 fold change is on record?
Its log2 fold change is -0.014.

For ADD3 (UniProt Q9UEY8), which log2 fold change is on record?
Its log2 fold change is -0.051.

For ATP6V0A1 isoform 3 (UniProt Q93050), which log2 fold change is on record?
The log2 fold change was 0.083.

Which log2 fold change does the source give for BCCIP isoform 2 (UniProt Q9P287) here?
Its log2 fold change is 0.027.

Which log2 fold change does the source give for BRD4 (UniProt O60885) here?
Its log2 fold change is -0.097.

ATL2 (UniProt Q8NHH9) was tested. Which log2 fold change did it give?
Its log2 fold change is -0.025.

Which log2 fold change does the source give for BRIX1 (UniProt Q8TDN6) here?
The log2 fold change was -0.008.

Which log2 fold change does the source give for ACBD6 (UniProt Q9BR61) here?
Its log2 fold change is -0.048.

With ABCB6 (UniProt Q9NP58) as the target, how does the log2 fold change read?
The log2 fold change was -0.011.

With ATG4B isoform 2 (UniProt Q9Y4P1) as the target, how does the log2 fold change read?
The log2 fold change was 0.154.

From the supplement of paper PMC10849652
